A selection follows.
aSyn 5UTR act = Activators via SNCA 5'UTR binding, MLPCN | alpha-synuclein 5'UTR reporter, activators screen | activity score, % (tested at 7.5 µM), hits read low | hit rate 7.1% among 300,000 | AID 1814, 2009; in the data active means activity score below about -60%
Each line names hits and unclear results; the compound was inactive in the other large screens.

Nc1[nH]n(-c2ccccc2)c(=O)c1N=Nc1ccc2ncsc2c1	aSyn 5UTR act -77.8
CN(C)C(=O)c1ccc(-c2cc(C(F)(F)F)nn2C)s1	aSyn 5UTR act -151.9
CC(=O)Nc1cccc(-c2nnc(-c3ccccc3)o2)c1	aSyn 5UTR act -150
CC(C)NC(=O)c1ccc(COc2ccc(C(C)(C)C)cc2)o1	aSyn 5UTR act -136
O=C(NCCSc1ccccc1)c1ccccc1F	aSyn 5UTR act -76
COc1cc(/C=C/C(=O)c2ccc3c(c2)OCCO3)cc(Br)c1OCC(=O)N(C)C	aSyn 5UTR act -818.7
Cc1cc(C)c(OCC(=O)Nc2cc(C(=O)O)cc(C(=O)O)c2)cc1C	aSyn 5UTR act -129.4
CCOc1ccc(/C=N/NC(=O)c2ccoc2C)cc1OC	aSyn 5UTR act -110
COc1cccc(OCCNc2cc(N3CCOCC3)ccc2[N+](=O)[O-])c1	aSyn 5UTR act -78.1
O=[N+]([O-])c1cnc(Nc2ccc(Cl)cn2)c([N+](=O)[O-])c1	aSyn 5UTR act -128.9
O=C(CC1OC(=O)c2ccccc21)c1ccco1 (stereo not drawn)	aSyn 5UTR act -74.7
O=c1cc(-c2ccccc2Cl)oc2c(Br)ccc(O)c12	aSyn 5UTR act -130
C=C(C)CSc1nncn1/N=C/c1ccc(OC)cc1	aSyn 5UTR act -187.0
Oc1ccccc1Nc1ncnc2c1oc1ccccc12	aSyn 5UTR act -88.0
c1ccc2nc3c(nc2c1)OCC1CCCCN31 (stereo not drawn)	aSyn 5UTR act -91
CCN(CC(=O)Nc1ccc2c(c1)OCCO2)C(=O)/C=C/c1cccc(OC)c1OC	aSyn 5UTR act -93.2
Fc1ccccc1-c1ccc(/C=N/Nc2nc3ccccc3[nH]2)o1	aSyn 5UTR act -217
Cc1ccc(N2Cc3ccccc3C2=S)cc1	aSyn 5UTR act -154
O=C(Nc1ccc2oc(-c3ccccc3F)nc2c1)c1cncc(Br)c1	aSyn 5UTR act -65
O=C(Nc1ccc(F)cc1)c1ccc(NC(=O)C2CCCO2)cc1 (stereo not drawn)	aSyn 5UTR act -128
COC(=O)c1c(NC(=O)c2ccc(C)o2)sc2c1CCCCC2	aSyn 5UTR act -184
COc1ccccc1NC(=S)N(Cc1ccco1)Cc1cc2cc(C)c(C)cc2[nH]c1=O	none
O=C(Nc1nnc(SCc2ccc(F)cc2)s1)c1ccc2ncsc2c1	aSyn 5UTR act -100
Cc1ccc(-c2csc(NC(=O)c3cccc(S(=O)(=O)N4CCN(C)CC4)c3)n2)cc1	aSyn 5UTR act -66
Cc1nnsc1S(=O)c1ccc(F)cc1 (stereo not drawn)	aSyn 5UTR act -68.2
C=CCOC(=O)c1c(C)nc2cc3c(cc2c1C)OCO3	aSyn 5UTR act -101
CN(C)c1ncc(C2=C(Cl)C(=O)C(N3CCCC3)=C(Cl)C2=O)s1	aSyn 5UTR act -69.9
CCCOc1cccc(C(=O)Nc2ccc3c(c2)OCCO3)c1	aSyn 5UTR act -62
CCOc1ccc(NC(=O)Cn2ncc3ccccc32)cc1	aSyn 5UTR act -129.3
Cc1cc(C)n(-c2ccc3cccc(NS(C)(=O)=O)c3n2)n1	none
CN(C)CCCN(C(=O)c1ccco1)c1nc2cc3c(cc2s1)OCO3	aSyn 5UTR act -185
O=C1C(C=NCc2ccccn2)=C(O)c2ccccc21	aSyn 5UTR act -105.6
CCOc1ccc2nc(SCc3ccccc3C#N)sc2c1	aSyn 5UTR act -220
N/C(=N\N=C\c1ccc(Br)o1)c1nonc1N	aSyn 5UTR act -116
COc1cccc(/C=C/C(=O)OC(C)C(=O)Nc2c(C)n(C)n(-c3ccccc3)c2=O)c1 (stereo not drawn)	aSyn 5UTR act -112
CCOC(=O)c1sc(=NC(=O)c2ccccc2)n(C)c1C	aSyn 5UTR act -134
C=CCNC(=O)CCc1nnc(C2(c3ccc(Cl)cc3)CCC2)o1	aSyn 5UTR act -120.3
Cc1ccccc1C(=O)NC(C(=O)Nc1nc2c(s1)CCCC2)C(C)C (stereo not drawn)	aSyn 5UTR act -66
COC(=O)c1ccc2c(c1)C(=O)/C(=C/c1ccc(O)cc1)O2	aSyn 5UTR act -118
Cc1cc(C)nc(NC(=O)/C=C/c2ccc3c(c2)OCO3)c1	aSyn 5UTR act -207
Cc1ccc(N=Cc2ccc(N(C)C)cc2)cc1C	aSyn 5UTR act -123.2
Fc1ccc(-c2csc(Nc3ccccn3)n2)c(F)c1	aSyn 5UTR act -102
COc1ccc(NC(=S)NNc2ccc(C(=O)O)cc2)cc1	aSyn 5UTR act -107
O=C(NCCC1=CCCCC1)C(=O)c1c[nH]c2ccccc12	aSyn 5UTR act -81.5
CC(C)c1ccc2nc(N)sc2c1	aSyn 5UTR act -107
O=[N+]([O-])c1cccnc1Oc1ccc(OCc2ccccc2)cc1	aSyn 5UTR act -79
CCOC(=O)c1oc2ccc(/C=N/O)c(Cl)c2c1C	aSyn 5UTR act -140.4
Cc1cc(/C([O-])=C(/C(=S)Nc2ccc(F)cc2)[n+]2ccccc2)c(C)n1-c1ccc(F)cc1	aSyn 5UTR act -121
Cc1ccc2[nH]c(=O)c(-c3nc4ccccn4c3NCc3ccco3)cc2c1	aSyn 5UTR act -100
Nc1cc(Cl)ccc1Oc1ccc2ccccc2c1	aSyn 5UTR act -138.4
CC(=O)c1c(C)[nH]c(C(=O)Nc2cccc(C(F)(F)F)c2)c1C	aSyn 5UTR act -100
COc1cccc(NC(=O)CN(C)C(=O)CNC(=O)c2ccc(Oc3ccccc3)cc2)c1	aSyn 5UTR act -124
CC(C)=CC(=O)OCc1cc([N+](=O)[O-])cc2c1OCOC2	aSyn 5UTR act -110
CC(=O)N/C(N)=N/c1nc2cc([N+](=O)[O-])ccc2o1	aSyn 5UTR act -97
O=C(Cn1c(=O)sc2ccccc21)NCc1ccccn1	aSyn 5UTR act -68
COc1ccc(C(=O)Nc2cccc(C(C)=O)c2)cc1OC	aSyn 5UTR act -71
COC(=O)C1CC23C=CCN4CCC5(c6ccccc6NC15C2C)C43 (stereo not drawn)	none
COc1ccc2nc(N3CCCCC3)c(C#N)cc2c1	aSyn 5UTR act -110
CCN(CC)C(=O)CSc1nnc(-c2ccccc2)o1	aSyn 5UTR act -137.4
CC(C)(C)c1cc[n+](/C(C(=S)Nc2ccccc2F)=C(/[O-])c2ccc3c(c2)OCCO3)cc1	aSyn 5UTR act -74
COc1ccc(-c2csc(N(C)C(=O)c3ccco3)n2)cc1	aSyn 5UTR act -182
COC(=O)c1ccc(N=Nc2ccccc2)cc1	aSyn 5UTR act -132
Cc1ccccc1N=C1NN=C(c2ccccc2F)CS1	aSyn 5UTR act -171
Fc1ccccc1OCCSc1nnnn1-c1ccccc1	aSyn 5UTR act -83
CC(=O)NC(c1ccco1)c1ccc2cccnc2c1O (stereo not drawn)	none
O=C(Nc1ccc(N2CCCCC2)cc1)c1ccc2ccccc2n1	aSyn 5UTR act -173.5
COc1cccc2c1C(=O)c1c(O)c3c(c(O)c1C2=O)C[C@@](O)(C(=O)CO)C[C@@H]3O[C@H]1C[C@H](N)[C@H](O)[C@H](C)O1	none
CC(=O)Nc1cccc(-c2csc(Nc3ccccn3)n2)c1	aSyn 5UTR act -120
CCCc1nn(C)c(C(=O)Nc2ccccc2)c1Cl	aSyn 5UTR act -98
CCN=C1S/C(=C\c2ccc(O)c(OCC)c2)C(=O)N1CC	none
CCCCN1C(=O)/C(=C2\SC(N3CCCCC3)=NC2=O)c2ccccc21	aSyn 5UTR act -149.0
Cc1ccc2nc(NC(=S)NC(=O)c3ccco3)sc2c1	aSyn 5UTR act -148
O=C(/C=C/c1ccccc1[N+](=O)[O-])NCCN1C(=O)S/C(=C\c2ccc(F)cc2)C1=O	aSyn 5UTR act -113.1
O=C(CCSc1ccccn1)Nc1ccc(Br)cc1	aSyn 5UTR act -152.9
CCOc1ccc(NC(=O)n2ncc3c(C)cccc32)cc1	aSyn 5UTR act -178.7
N#C/C(=C/c1cccs1)c1ccccn1	aSyn 5UTR act -116.5
CN(C)CCSc1nnc(-c2ccccc2)o1	aSyn 5UTR act -71.1
N#CC1CC(c2ccccc2)=NN1c1ccccc1[N+](=O)[O-] (stereo not drawn)	aSyn 5UTR act -95
CC(C)CN1CCN(Cc2cnc(-c3ccc(Cl)cc3)nc2)CC1CCO (stereo not drawn)	aSyn 5UTR act -78
O=C(Nc1cccc2nsnc12)c1ccc2c(c1)OCO2	aSyn 5UTR act -109.7
Oc1c(N=NC(=S)Nc2ccccc2F)c2ccccc2n1Cc1ccc(Cl)cc1	none
CNc1ccccc1C(=O)OCC(=O)c1ccc(F)cc1	aSyn 5UTR act -69.9
COc1cccc(NC(=O)Nc2ccc3c(c2)CCC3)c1	aSyn 5UTR act -130
CC(=O)c1cc(C#N)c(SCc2ccccc2)nc1C	aSyn 5UTR act -84.6

High-throughput results as filed in PubChem BioAssay.
